# High-throughput results from PubChem.
# Anthrax LF inh2 = blocks Bacillus anthracis lethal factor protease. P15917. 360,000 tested, 0.12% active. multiplex microsphere protease cleavage assay, LF. AID 588501. inhibition, % at 10 µM; note: plate controls were buffer without enzyme for full effect and enzyme alone for no effect
# Target sequence (P15917 whole entry, looked up): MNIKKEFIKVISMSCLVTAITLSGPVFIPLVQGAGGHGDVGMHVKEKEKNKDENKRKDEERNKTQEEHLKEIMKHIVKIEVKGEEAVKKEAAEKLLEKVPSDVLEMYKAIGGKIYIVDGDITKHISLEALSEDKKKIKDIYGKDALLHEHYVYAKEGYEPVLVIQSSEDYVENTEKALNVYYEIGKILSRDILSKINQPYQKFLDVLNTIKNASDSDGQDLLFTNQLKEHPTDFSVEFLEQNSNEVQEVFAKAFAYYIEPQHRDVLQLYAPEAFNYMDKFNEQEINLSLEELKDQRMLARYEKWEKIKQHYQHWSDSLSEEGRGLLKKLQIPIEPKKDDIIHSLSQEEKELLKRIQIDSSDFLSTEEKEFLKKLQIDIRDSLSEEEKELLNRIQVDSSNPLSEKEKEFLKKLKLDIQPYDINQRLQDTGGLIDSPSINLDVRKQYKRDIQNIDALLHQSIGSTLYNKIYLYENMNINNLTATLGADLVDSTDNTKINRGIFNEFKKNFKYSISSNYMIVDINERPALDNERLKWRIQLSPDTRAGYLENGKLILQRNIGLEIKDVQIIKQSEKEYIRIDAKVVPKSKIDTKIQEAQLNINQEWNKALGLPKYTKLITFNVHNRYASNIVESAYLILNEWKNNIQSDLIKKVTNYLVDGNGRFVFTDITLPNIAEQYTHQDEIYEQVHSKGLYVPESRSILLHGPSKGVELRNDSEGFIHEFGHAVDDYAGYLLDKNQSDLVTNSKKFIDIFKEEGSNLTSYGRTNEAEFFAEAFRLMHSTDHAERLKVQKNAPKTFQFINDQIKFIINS
# BoNT F protease = inhibitors of Botulinum neurotoxin F light chain protease. 360,000 tested, 0.22% active. Multiplex microsphere protease cleavage assay, flow cytometry. inhibition, % at 10 µM; in the data active = inhibition above about 35%, passing the limit was not always enough; inconclusive = no clear call, values can overlap the other calls; note: plate controls were buffer without enzyme for full effect and enzyme alone for no effect
# SSB-PriA inh = blocks PriA binding to SSB C-terminal tail. AlphaScreen SSBct-PriA binding, biotinylated peptide. inhibition, % at 33 µM. 430,000 tested, 0.6% active; in the data active = inhibition mostly above about 37%, no sharp cut-off; inactive = mostly below about 20%;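 note: plate controls were negative control peptide for no effect and reference peptide for full effect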
# Bead autofluor = compound fluorescence in toxin protease inhibitor counterscreen; compound autofluorescence counterscreen, microsphere flow cytometry; stronger effect = higher value; fluorescence intensity (test concentration not listed); 360,000 tested, 3.1% active; AID 624483; in the data active = fluorescence intensity above about 16000; inconclusive = no clear call, values can overlap the other calls
# BoNT-A LC inh2 = blocks Botulinum neurotoxin A light chain protease. multiplex microsphere protease substrate cleavage, flow cytometry. inhibition, % at 10 µM. 360,000 tested, 0.17% active; note: plate controls were buffer without enzyme for full effect and enzyme alone for no effect
# * = called active by the depositor; ? = inconclusive; . = no result given. Only some compounds are listed: those with a hit (about 3.1% of all), similar ones and a draw of the others. Cut-off read from the data, not from the text of the source, unless noted: active = inhibition above about 30%; inconclusive = no clear call, values can overlap the other calls; inactive = below that.
SMILES,Anthrax LF inh2,BoNT F protease,SSB-PriA inh,Bead autofluor,BoNT-A LC inh2
CN(/N=C/c1cccnc1)c1cnn(-c2ccc(F)c(Cl)c2)c(=O)c1Cl,-20,36*,.,11535,?
O=C(c1ccc2ccccc2c1)N1CCCC1,-4,20,0,3408,1
CC(C)Cc1nnc(NS(=O)(=O)c2ccccc2)s1,0,-4,.,3733,0
Fc1ccc(-c2csc3ncnc(NCCc4cccs4)c23)cc1,.,.,-35,.,.
O=C(CN1C(=O)c2cccnc2C1=O)c1ccccc1,0,-6,-4,20963*,-3
Fc1ccc(-c2ccnc3nc(N4CCOCC4)nn23)cc1,-1,-3,5,23704*,-1
Cc1cc(NC(=O)C(=O)NCC(c2ccc(F)cc2)N2CCOCC2)no1 (stereo unspecified),.,.,-7,.,.
O=[N+]([O-])c1ccc(N2CCCCC2)cc1N1CCOCC1,-2,-5,27,2152,-1
O=C(Nc1ccc(F)cc1)c1cccnc1N1CCCCC1,1,-5,-12,21821*,-4
CCN1/C(=C/C=C/c2sc3ccccc3[n+]2CC)Sc2ccccc21,-192,-159,.,1601,32*
CC1(C)CC(=O)C2=C(C1)N(c1ccc(F)cc1)C(=O)C2(O)C(F)(F)F (stereo unspecified),0,-7,-4,22420*,-6
COc1ccc(/C(O)=C/Sc2nnc(Cc3ccccc3)o2)cc1,-6,-4,2,24165*,-2
CC(=O)Nc1cccc(NC(=O)CSc2nc(CC(=O)NCCCc3ccccc3)cs2)c1,.,.,-3,.,.
O=C(O)CC/C(=N\Nc1ccc([N+](=O)[O-])cc1S(=O)(=O)N1CCOCC1)c1cccs1,-5,-8,.,5186,0
CC(C)(C)OC(=O)C[C@H]1C/C=C/C[C@H](CC(=O)N[C@H](CO)Cc2ccccc2)C(=O)N2CCC[C@H]2COC1=O,.,.,1,.,.
CCNc1nc(NCC)nc(Nn2cnnc2)n1,1,0,-3,20282*,0
O=C(COc1ccccc1)NC(Cc1c[nH]c2ccccc12)C(=O)O (stereo unspecified),-5,0,-8,16391*,0
CCCn1c(=NC(=O)c2ccc(S(=O)(=O)N3CC(C)OC(C)C3)cc2)sc2cc(OC)ccc21 (stereo unspecified),.,.,4,.,.
CCOC(=O)c1cnc(-n2[nH]c(C)c(Cc3ccccc3)c2=O)[nH]c1=O,0,-7,84*,2201,-2
Cc1nn(Cc2ccc(C(=O)Nc3ccccc3C(F)(F)F)o2)c(C)c1Br,-2,-1,-9,23948*,0
O=C(Nc1cccc(Cl)c1)c1cnn2cccnc12,-3,2,-4,23465*,?
O=C(CCSc1nnc2ccccn12)Nc1ccc(F)cc1,1,2,-14,23399*,0
CCOC(=O)c1c(N)nn(C(=O)C(C)C)c1-c1ccc(OC)cc1,-2,1,-24,16326*,0
CCS(=O)(=O)N1CCc2nc(-c3ccccc3)sc2C1,-1,-5,91*,4135,-5
O=C1NC(c2ccccc2)=C(c2nc3ccccc3s2)C(c2ccc(O)cc2)N1 (stereo unspecified),-5,2,22,21586*,2
SMILES,Anthrax LF inh2,BoNT F protease,SSB-PriA inh,Bead autofluor,BoNT-A LC inh2
CCOc1ccccc1-c1nn2c(Cc3ccccc3)nnc2s1,-3,-17,-15,19404*,-14
Cc1ccccc1-c1noc(N)c1C#N,0,-5,-6,23456*,-1
CCc1ccc(-c2nc(NC(=S)NC(=O)c3cccs3)sc2C)cc1,0,-1,7,23514*,-1
CC(C)(C)OC(=O)NCCc1nnc(SCc2ccccc2Cl)o1,0,0,-10,16944*,0
N#Cc1nc(-c2ccco2)oc1N1CCN(C(c2ccccc2)c2ccccc2)CC1,-6,-8,5,7233,-2
COc1cccc(S(=O)(=O)NCCc2ccc(OC)c(OC)c2)c1,.,.,-10,.,.
Cc1ccc(S(=O)(=O)N2CCC(C(=O)N[C@H](C(=O)NCC3CCCO3)C(C)C)CC2)cc1 (stereo partly specified),-2,-1,-19,20985*,-1
O=C(COC(=O)c1ccc(O)cc1)Nc1nnc(-c2ccccc2)o1,.,.,59*,.,.
O=C(c1cccs1)N(Cc1cccc(Cl)c1)C1CCS(=O)(=O)C1 (stereo unspecified),0,-3,-15,21176*,?
O=C(Cn1c(=S)[nH]c2ccccc2c1=O)N1CCC2(CC1)OCCO2,-4,-7,-10,24695*,-4
COCCNC(=S)NN=C(C)c1ccc(OC)cc1,.,.,-2,.,.
O=C(Nc1nc(-c2ccccn2)cs1)C1=COCCO1,.,.,106*,.,.
Nc1nc(C2C(=O)CCCC2=O)cs1,-2,-6,58*,24150*,-3
c1ccc(CSc2nc(-c3ccccc3)c(-c3ccccc3)o2)cc1,.,.,-7,.,.
COc1cc(CNC(C)C23CC4CC(CC(C4)C2)C3)ccc1OCC(=O)NC(C)(C)C (stereo unspecified),4,-16,2,3930,-9
CCn1c(SCC(=O)c2c[nH]c3ccccc23)nnc1-c1cccs1,.,.,-2,.,.
Cc1nn(C2CCS(=O)(=O)C2)c2nc(-c3ccccc3)cc(C(=O)Nc3ccc(F)c(F)c3)c12 (stereo unspecified),.,.,-9,.,.
Cc1nc2ccc(NC(=O)c3cccc(C(F)(F)F)c3)cc2o1,0,0,-7,22143*,0
OC(CSc1c(Cl)cccc1Cl)CN1CCN(c2ccccc2F)CC1 (stereo unspecified),-2,-6,-11,20273*,0
c1cnc2c(OCc3cn4cccnc4n3)cccc2c1,-7,-6,43*,2846,0
CN1C=CC=C/C1=C(/C#N)c1nc(-c2ccc(Cl)cc2)cs1,.,.,134*,.,.
COc1ccc(OC)c(NC(=O)Cn2nc(C3CC3)c3cnn(-c4ccccc4)c3c2=O)c1,.,.,0,.,.
CCOC(=O)c1ccc(-c2ccc(/C=C(/C#N)C(=O)Nc3nccs3)o2)cc1,.,.,-5,.,.
CCOc1ccc(NC(=O)COC(=O)Cn2cnnn2)cc1OCC,-1,-3,-7,23264*,0
CSc1nc2c(-c3ccccc3)c[nH]c2c(=O)n1Cc1ccccc1,.,.,-2,.,.
SMILES,Anthrax LF inh2,BoNT F protease,SSB-PriA inh,Bead autofluor,BoNT-A LC inh2
C/C=C/c1ccc(OC[C@@H](O)CN2CCN(c3cccc(C(F)(F)F)c3)CC2)c(OC)c1,.,.,11,.,.
Cc1cc(C=NNC(N)=S)c(O)c(C=NNC(N)=S)c1,.,.,59*,.,.
S=c1[nH]nc(C2CCCCC2)n1/N=C/c1ccc(Br)s1,-19,39*,.,10813,?
COc1ccc(-c2csc(N(Cc3ccco3)C(=O)c3cccs3)n2)cc1,-10,-8,-6,4258,-1
O=S(=O)(O)c1cc(Cl)cc(N=Nc2ccc(O)cc2O)c1O,-14,-8,-3,2860,-1
OC(c1ccccc1)(c1nc(-c2ccc3c(c2)OCO3)cs1)C(F)(F)F (stereo unspecified),-3,2,.,3181,0
COc1ccc(CN2C(=O)CCC2(C)C(=O)NCc2cccnc2)c(OC)c1 (stereo unspecified),1,-2,-6,22905*,?
CC(=NCCN1CCCCC1)c1c(O)[nH]c(=O)[nH]c1=O,-1,-1,-8,16267*,-1
